Data on 1 compound can be found in PubChem BioAssay AID651871 (Sanford-Burnham Center for Chemical Genomics, 2012).

This assay concerns HL-1. The assay is described as follows: protection of cardiomyocytes from stress damage, SAR follow-up, cell-based, panel, H9c2 and HL-1, ATP luminescence, set 2 (AID 651871).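 Further: cells exposed to stressor for 2 h before ATP readout; reference of the scale not given here.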 Conditions: H9c2/HL-1 cardiomyocytes, 2-deoxyglucose stress, with 2-deoxyglucose, run 11, at 19.8 µM (top of the series).

For the compound `COc1ccc2c(c1OC)C(=O)N1c3ccccc3C(=O)N(Cc3cccc(Cl)c3Cl)C21` (stereo unspecified), the activity (protection/inhibition) is 40%.
